# Screens (PubChem)
# An excerpt weighted towards active compounds, which were near 4.5% of everything screened.
# 697 NFkB inh: inhibitors of PMA/ionomycin-induced NF-kB reporter, 697 cells, primary screen, B-cell NF-kB inhibitor project, cell-based, luminescence, uHTS. 0.33% of 330,000 active. AID 435022, 2010. inhibition, % at 4 µM. 697 B-cell NF-kB luciferase reporter, 16 h; in the data active = inhibition above about 35%
# Gli-Sufu block: Gli-Sufu pathway antagonists, primary screen, luciferase luminescence, Sufu-KO-LIGHT cells, uHTS; Sufu-KO-LIGHT fibroblasts, Gli luciferase reporter luminescence; inhibition, % at 5 µM; 0.74% of 340,000 active;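 active = inhibition above about 55%, limit read from the data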;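 note: 0% = DMSO-treated cells and 100% = wells with medium but no cells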
# Mdm2 MdmX PPI: inhibitors of human Mdm2-MdmX association, primary screen, cell-based, luminescence, split luciferase, SaOS-2, uHTS. Protein Mdm4 (Homo sapiens) + E3 ubiquitin-protein ligase Mdm2 (Homo sapiens), …. SaOS-2 split-luciferase Mdm2/MdmX complementation. inhibition, % at 8 µM. 3% of 330,000 active;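 active = inhibition of at least 50% at 8 µM in the primary screen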
# Beta apoptosis: inhibitors of cytokine-induced beta cell apoptosis, primary screen, luminescence; INS-1E cytokine-induced death, ATP luminescence, 48 h; percent of positive-control rescue, neutral wells zero; protection from apoptosis, % (test concentration not listed); 0.8% of 300,000 active;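 active = Every replicate reaches about 75%, or at least half do and their mean reaches it too, limit read from the data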;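 note: 0% = cytokine-treated negative control wells and 100% = positive control rescue; higher means more ATP so stronger rescue from cytokine killing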
# Jurkat NFkB inh: inhibitors of induced NF-kB luciferase reporter, primary screen, TCR NF-kB activation inhibitor project, cell-based, luminescence, uHTS | 0.53% of 330,000 active | Jurkat, PMA/ionomycin-induced NF-kB luciferase reporter | inhibition, % at 4 µM; in the data active = inhibition above about 50%
# CSC inhib: cancer stem cell viability inhibitors, primary screen, luminescence; 1.1% of 300,000 active; inhibition, % at 7.5 µM; cancer stem cell-like cells viability; AID 2717, 2010; in the data active = inhibition above about 75%; tested in HMLE shEcad cells
# Mdm2 MdmX conf: Mdm2-MdmX complex disruptors, retested hits, confirmation, luminescence, single concentration; shares compounds with Mdm2 MdmX PPI; Mdm2-MdmX binding, luminescent assay; inhibition, % at 8 µM; 55% of 10,000 active; AID 489028, 2010; in the data active = inhibition above about 40%
# FLuc counter: full-length luciferase signal inhibition, confirmation, counter-screen for Mdm2/MdmX interaction inhibitor project, cell-based, single concentration, SaOS-2. SaOS-2 full-length luciferase counterscreen, luminescence. inhibition, % at 8 µM. shares compounds with Mdm2 MdmX PPI. AID 504607, 2011. 77% of 6,200 active;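 active = mean inhibition at 8 µM reaching about 37%, which flags the compound as non-specific, limit read from the data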;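 note: p53-null SaOS-2 cells with luciferase driven by a doxycycline-inducible promoter; compound on cells about two nights before reading with doxycycline added after day one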
# Starred values were filed as active, the others as inactive; ? = inconclusive; · = no result shown.
SMILES,697 NFkB inh,Gli-Sufu block,Mdm2 MdmX PPI,Beta apoptosis,Jurkat NFkB inh,CSC inhib,Mdm2 MdmX conf,FLuc counter
CSc1cccc(NC(=O)CN2C(=O)c3ccccc3S2(=O)=O)c1,-31.0,19.6,53.1*,-1.7,7.8,-3.1,44.3*,77.2*
CCC(C)c1ccc2oc(-c3ccc(NC(=O)Cn4cnc5c(=O)n(C)c(=O)n(C)c54)cc3)nc2c1 (stereo not drawn),-42.7,-4.1,50.4*,13.1,-41.1,17.7,61.2*,146.9*
O=C(COc1ccc2c3c(c(=O)oc2c1)CCC3)Nc1ccc(CN2CCOCC2)cc1,19.1,-6.8,9.8,-2.2,-1.2,-18.8,·,·
CCOc1ccc(NS(=O)(=O)c2cc3c4c(c2)C(C)C(=O)N4CCC3)cc1 (stereo not drawn),-0.8,12.2,21.1,1.1,-14.7,-4.2,·,·
O=CN/N=C/c1c(O)ccc2ccccc12,5.7,-1.7,50.4*,57.7,17.6,16.0,29.5,·
CCN(C[C@H]1N[C@@](Cc2ccccc2)(C(=O)OC)[C@H]2C(=O)N(Cc3ccccc3)C(=O)[C@@H]12)C(=O)Nc1ccc(C)cc1,15.1,3.4,54.2*,·,8.1,·,51.1*,73.7*
Cc1cc(C)cc(NC(=O)CCc2nc3sc4c(c3c(=O)[nH]2)CCCC4)c1,31.9,-58.6,82.1*,·,11.6,89.0*,94.4*,95.8*
COc1ccc(/C=N/NC(=O)c2cccnc2)cc1COc1ccc(NC(C)=O)cc1,-21.7,-4.1,52.1*,5.5,40.2,53.2,25.6,·
CCN(CC)Cc1c(O)ccc2c([N+](=O)[O-])c(C)n(-c3ccc(OC)cc3)c12,-35.9,-3.0,70.6*,-20.0,27.5,4.2,82.3*,50.9*
COCCN(C(=O)c1ccc(N(C)S(=O)(=O)c2ccc(C)cc2)cc1)c1c(N)n(CC(C)C)c(=O)[nH]c1=O,·,-5.0,·,·,·,·,·,·
COc1cc(/C=C(\C#N)c2nc3ccccc3s2)ccc1OCC(=O)Nc1ccccc1,·,1.4,·,0.6,·,?,·,·
O=C(CN1C(=O)C2CC=CCC2C1=O)Nc1ccc(F)cc1F (stereo not drawn),12.1,-4.0,25.0,-0.6,-1.1,-18.8,·,·
Cc1cccc(NC(=O)c2ccc(C)c(S(=O)(=O)N3CCOCC3)c2)n1,·,-5.6,·,·,·,·,·,·
O=C(Nc1cnccn1)Nc1cccc(Cl)c1Cl,-17.9,-11.6,76.7*,7.1,-4.5,2.5,68.0*,104.8*
COc1cccc(CN(C)C(=O)c2cccc(NC(=O)CC3SC(N4CCCCC4)=NC3=O)c2)c1OC (stereo not drawn),9.1,-4.3,11.7,-1.7,2.2,·,·,·
Cc1ccccc1CS(=O)(=O)c1ccc(C(=O)N2CCC(C)CC2)cc1[N+](=O)[O-],28.4,14.3,47.4,0.6,-0.8,17.0,·,·
CCN(CC(=O)Nc1ccc(NC(C)=O)cc1)C(=O)c1cc(-c2ccccc2Cl)nc2ccccc12,·,7.6,·,·,·,·,·,·
C/C(=N/NC(=O)c1cccs1)c1ccc(NC(=O)COc2ccc(Cl)cc2Cl)cc1,-7.5,-4.5,75.0*,2.0,-3.7,21.5,11.2,·
CSc1nc(C2CC2)cc(-c2cccs2)c1C#N,-3.6,-8.9,87.6*,9.1,5.8,6.1,78.8*,79.3*
COc1cccc(NC(=O)CN(C)C(=O)c2cc(-c3ccccc3)nc3ccc(C)cc23)c1,·,4.8,·,·,·,·,·,·
Cc1ccc(NS(=O)(=O)c2ccc(Cl)c(NC(=S)NC(=O)C3CCCCC3)c2)cc1Cl,1.0,-1.7,71.7*,101.6*,-5.6,106.0*,24.1,·
C/C(=C\c1ccc(C(=O)O)cc1)c1ccc2c(c1)C(C)(C)CCC2(C)C,-77.0,33.6,58.0*,-15.3,7.0,100.7*,51.9*,43.6*
COC(=O)Cc1ccc(NC(=S)N2CCN(CCO)CC2)cc1,-21.7,-1.3,12.4,-10.7,-27.8,-16.9,·,·
